Records with an inconclusive call do not appear. Active and inactive are the calls of the source. Calls follow the shape of the dose curve; as a rule, active = well fitted inhibition curve with a large enough effect; inconclusive = small, poorly fitted or top-dose-only effect; inactive = flat fitted curve, though single readings scatter. Numbered stars: 1 amine (or outer) side, 2 acyl side, 3 side chain; on linkers, the order of the positions; unused ones are H or OH. Bridge positions count the residues as written; N and C are the ends. Square brackets hold non-standard residues; d marks the D form. Peptide text beside a SMILES is read from it. * marks the point of attachment. ξ: configuration not given here. ΔAla(Z-3-ureido) = NC(=O)N/C=C(\N)C(=O)O; X2 = NC1=NC(O)CC(C(N[*:1])C(=O)[*:2])N1; ξβ3hOrn = NCCCC(N)CC(=O)*; Dap = NC[CH](N)C(=O)O
Columns and labels:
Assay in all cases: qHTS profiling for inhibitors of Plasmodium falciparum proliferation (AID 504749); also: nearly all actives have a fitted effect of over 60% in size
Conditions in all cases: P. falciparum in erythrocytes, SYBR Green DNA, 72 h; series mostly up to 28.7 µM
[1] = system: 7G8
Outline: (§1)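 Infected RBCs, 0.3% parasitemia/2.5% Hct final; cpd 72 h, 37 C, 5% CO2; lysis buffer with saponin/triton/SYBR Green I, o/n RT dark; FI 485/535; norm. to artemisinin (0.29 uM) and DMSO.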

[2] = system: AA1029
Outline: as §1

[3] = system: CP192
Outline: as §1

[4] = system: CP194
Outline: as §1

[5] = system: CP203
Outline: as §1

[6] = system: CP217
Outline: as §1

[7] = system: CP237
Outline: as §1

[8] = system: CP250
Outline: as §1

[9] = system: CP266
Outline: as §1

[10] = system: CP268
Outline: as §1

[11] = system: CP269
Outline: as §1

[12] = system: CP291
Outline: as §1

[13] = system: CP315
Outline: as §1

[14] = system: CP329
Outline: as §1

[15] = system: DIV30
Outline: as §1

[16] = system: HB3
Outline: as §1

[17] = system: JCK
Outline: as §1

[18] = system: P94_40
Outline: as §1

[19] = system: PC26
Outline: as §1

[20] = system: TAB109
Outline: as §1

Measured: Potency

CC(=O)OCC1=C(C(=O)O)N2C(=O)C(NC(=O)Cc3ccccc3)C2SC1 (centres undefined)
inactive: all assays above

CC(C)CC(NC(=O)C(COC(C)(C)C)NC(=O)C(Cc1ccc(O)cc1)NC(=O)C(CO)NC(=O)C(Cc1c[nH]c2ccccc12)NC(=O)C(Cc1cnc[nH]1)NC(=O)C1CCC(=O)N1)C(=O)NC(CCCN=C(N)N)C(=O)N1CCCC1C(=O)NNC(N)=O (centres undefined)
inactive: all assays above

NCCCC(N)CC(=O)NC1CNC(=O)C(C2CC(O)N=C(N)N2)NC(=O)/C(=C/NC(N)=O)NC(=O)C(CO)NC(=O)C(CO)NC1=O (stereo not drawn) (ξβ3hOrn-[Dap]SS[ΔAla(Z-3-ureido)][X2]; lactam 1-C; configuration not given here)
inactive: all assays above

O=C1/C(=C\c2cccs2)CCC/C1=C/c1cccs1
not listed: [1]
inactive: all other assays above
